Assay outcomes: PubChem, several laboratories
PrPC TRFRET: cell surface PrPC inhibition, primary TR-FRET screen. P04156. TR-FRET read-out. inhibition, % at 13.8 µM. 370,000 tested, 0.43% active. AID 720596; in the data active means inhibition above about 24%; further: 0% = median of the test wells and 100% = reference compound wells
GDH-TPI inh: inhibits GDH-TPI coupling enzymes, artifact for Mtb FBA screen; GDH-TPI coupled enzyme counterscreen, NADH absorbance; inhibition, % at 4.8 µM; 360,000 tested, 1.2% active; AID 588335; in the data active means inhibition above about 30%;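 further: 0% = DMSO wells and 100% = wells lacking the enzyme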
TcdB GH inh: inhibitors of Clostridioides difficile toxin B glycohydrolase; P18177; TcdB glycohydrolase enzymatic assay, plate reader; inhibition, % at 9.99 µM; 350,000 tested, 0.24% active; AID 652162; in the data active means inhibition above about 10%
FBA Mtb inh: Mtb fructose-bisphosphate aldolase inhibition | P9WQA3 | purified M. tuberculosis FBA, fluorescence read-out | inhibition, % at 1 µM | 360,000 tested, 2.3% active; in the data active means inhibition above about 27%;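 further: 0% = vehicle and 100% = reference inhibitor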
Target sequence (P9WQA3 whole entry, looked up): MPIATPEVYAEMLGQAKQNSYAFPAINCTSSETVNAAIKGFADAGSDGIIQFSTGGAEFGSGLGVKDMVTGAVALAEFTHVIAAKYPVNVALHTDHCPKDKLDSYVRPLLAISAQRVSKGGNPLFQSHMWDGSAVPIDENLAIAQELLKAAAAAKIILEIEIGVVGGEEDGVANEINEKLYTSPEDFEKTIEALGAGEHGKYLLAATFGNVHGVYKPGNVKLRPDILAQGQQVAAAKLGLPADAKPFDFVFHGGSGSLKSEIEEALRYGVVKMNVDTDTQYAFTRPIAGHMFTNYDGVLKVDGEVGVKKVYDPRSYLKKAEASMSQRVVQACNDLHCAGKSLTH
Yp Topo-I inh: blocks Yersinia pestis topoisomerase I activity | Y. pestis Topo-I cleavage product accumulation, plate reader | activity, % at 10 µM | 360,000 tested, 0.064% active; in the data active means activity above about 50%, passing the limit was not always enough
* hit, by the source's call; . = no result shown; + = active, no number. In the library only some 3.2% were active in any assay of this set; here they are far more common.

SMILES	PrPC TRFRET	GDH-TPI inh	TcdB GH inh	FBA Mtb inh	Yp Topo-I inh
C=CCNc1oc(-c2ccc(OC)cc2)nc1C#N	1.5	7.9	.	127.3*	5.3
COc1ccc(C(=O)CN2CCN(CCN3C(=O)c4cccc5cccc(c45)C3=O)CC2)cc1	-26.3	45.7*	1.1	3.8	10.8
COc1cc(/C=N/NC(=S)Nc2cccc(C(=O)O)c2)ccc1O	-8.2	32.2*	-3.8	3.5	-4.5
CN1CCN(C(=O)c2cc3c(c(-c4cccc(-c5cccc(F)c5)c4)n2)[C@@H](CCO)N(S(=O)C(C)(C)C)C3)CC1 (stereo partly specified)	.	.	0.4	.	.
CC=Cc1ccc2n(c1=O)C[C@H]1[C@H](CO)[C@@H](C(=O)NCCOC)[C@@H]2N1Cc1ccccc1 (mixture of isomers)	.	.	0.1	.	.
CCOC(=O)c1sc(=S)n(C)c1NC(=O)c1ccc(C(C)(C)C)cc1	-1.5	40.7*	0.4	-0.2	1.2
CCN(CC)c1ccc(C=Nc2ccc(C#N)cc2)c(O)c1	4.7	44.7*	.	-1.5	-7.7
COc1cccc(NC(=O)N[C@H]2C=C[C@H](CC(=O)Nc3ccc(-c4ccccc4)cc3)O[C@H]2CO)c1	.	.	0.1	.	.
CCc1[nH]nc(C(=O)N2CCCC(C(=O)c3cccc(OC(C)C)c3)C2)c1C (stereo unspecified)	9.5	-3.6	-7.1	163.6*	24.9
CC(=O)Nc1ccc(S(=O)(=O)C(C#N)c2nc3ccccc3nc2NCCCO)cc1 (stereo unspecified)	-11.4	23.7	0.0	+	7.8
Cc1ccc2oc(-c3cccc(NC(=O)Cc4cccs4)c3)nc2c1	3.0	7.4	.	4.2	-1.7
CCc1nc(N2CCOCC2)c(C#N)c2c1COC(C)(C)C2	1.9	10.3	.	46.3*	2.3
O=C(COc1cc2oc(=O)cc(-c3ccccc3)c2cc1Cl)NCC1CCC(C(=O)O)CC1 (stereo unspecified)	-10.9	23.5	0.6	5.0	15.9
CN(C(=O)CSc1nc2ccc([N+](=O)[O-])cc2s1)C1CCS(=O)(=O)C1 (stereo unspecified)	-36.5	34.2*	1.2	0.4	-4.0
C[C@@H]1CCCCO[C@@H](CN(C)S(=O)(=O)c2cn(C)cn2)[C@H](C)CN([C@@H](C)CO)C(=O)c2cc(NC(=O)NC3CCCCC3)ccc2O1	.	.	1.0	.	.
Cc1ccc[n+](CC(=O)Nc2ccc([N+](=O)[O-])cc2)c1	-8.6	42.0*	-1.1	1.9	2.1
COc1ccc(C=C2C(=O)NC(=S)NC2=O)cc1OC	9.3	14.2	0.0	-4.2	-1.1
CCOc1ccc(-n2nc(C(=O)NC3CCCCC3)c3ccccc3c2=O)cc1	-2.2	5.9	-0.4	1.3	-4.4
COc1ccc(-c2cc(C(=O)Nc3cc(C)nn3-c3ccccc3)no2)cc1	-2.0	12.8	.	3.1	3.8
CCC(=O)N[C@H]1CC[C@@H](CCNC(=O)Nc2ccc(F)cc2)O[C@H]1CO	.	.	1.1	.	.
NC(=O)c1ccc(Oc2ncc(C(F)(F)F)cc2Cl)cc1	7.4	0.3	0.9	1.0	-11.8
CCN1CCN(c2cc(=O)n3ccccc3n2)CC1	4.1	12.6	1.0	7.5	0.4
COc1ccc2c(c1)c(C(=O)N/N=C/c1cn(C)c3ccccc13)c(C)n2C	-6.8	36.6*	3.0	-2.6	-3.4
Cc1ccc(S(=O)(=O)Nc2ccc3c(c2)C(=O)N([C@H](C)CO)C[C@@H](C)[C@H](CN(C)Cc2ccncc2)OCCCC[C@H](C)O3)cc1	.	.	0.4	.	.
Oc1ccc(/C=N/NC(=S)NC2CC3CCC2C3)cc1 (stereo unspecified)	2.6	60.5*	7.0	-0.8	-7.5
SMILES	PrPC TRFRET	GDH-TPI inh	TcdB GH inh	FBA Mtb inh	Yp Topo-I inh
O=C(Nc1ccc2c(c1)OCCO2)N1CCN(Cc2ccccc2)CC1	15.1	31.7*	-0.4	0.7	-10.7
CC(=O)c1ccc(N2CCN(C(=O)C3CCN(S(=O)(=O)c4ccc(F)cc4)CC3)CC2)cc1	12.1	25.3	0.4	5.5	-1.6
N/C(=N\NC(=O)c1cccs1)c1cc2ccccc2oc1=O	12.2	42.0*	-12.4	2.9	0.5
CNC(=O)C[C@@H]1CC[C@H]2[C@H](COc3ccc(NS(=O)(=O)c4ccccc4C)cc3C(=O)N2C)O1	.	.	11.5*	.	.
O=S1(=O)N=C(N(CCO)/N=C/C=C/c2ccccc2)c2ccccc21	-13.8	55.7*	.	-3.3	20.6
Cc1cccc(-n2c(C)cc(/C=N/NC(=O)c3ccc(CN4CCOCC4)cc3)c2C)c1	.	44.5*	-1.8	1.2	1.8
CNC[C@@H]1Oc2cc(C#Cc3ccccc3OC)ccc2S(=O)(=O)N([C@@H](C)CO)C[C@H]1C	.	.	2.6	.	.
Cc1noc(C)c1S(=O)(=O)Nc1ccc2c(c1)C(=O)N([C@@H](C)CO)C[C@H](C)[C@H](CN(C)C)O2	.	.	1.2	.	.
CNC(=O)C[C@H]1CC[C@@H]2[C@@H](COc3ccc(NC(=O)Nc4ccc(F)c(F)c4)cc3C(=O)N2C)O1	.	.	2.1	.	.
Cc1noc(C)c1NC(=O)Nc1ccc2c(c1)C(=O)N([C@@H](C)CO)C[C@H](C)[C@@H](CN(C)S(=O)(=O)c1ccc(F)cc1)OCCCC[C@@H](C)O2	.	.	0.1	.	.
Cc1ccc(N=Cc2c(O)n(C)c(=O)n(C)c2=O)cc1	9.8	35.4*	1.0	-1.8	3.4
CC(=O)N1CC2(C1)[C@H](c1ccccc1)[C@H](CO)N2Cc1cc(F)ccc1F	.	.	0.4	.	.
CCC(C)Nc1nc(N)c([N+](=O)[O-])c(Nc2ccccc2OC)n1 (stereo unspecified)	6.2	39.3*	1.2	1.7	-5.7
CCc1ccc(Nc2n[n+](-c3ccccc3)c(-c3ccc(OC)c(Br)c3)s2)cc1	0.6	5.2	10.8*	2.8	-8.8
O=[N+]([O-])c1ccc(S(=O)(=O)Nc2nc(-c3ccccc3)cs2)cc1	-4.6	11.2	12.6*	0.8	3.7
Cc1noc(C)c1NC(=O)N(C)C[C@@H]1Oc2c(NC(=O)c3cnccn3)cccc2C(=O)N([C@H](C)CO)C[C@@H]1C	.	.	-0.5	.	.
O=C(Nc1ccccc1)Nc1cccc(-c2cn3cccnc3n2)c1	-16.8	10.0	0.9	3.6	8.4
COCCNC(=O)c1cc2c(c(-c3cccc(C#CCN(C)C)c3)n1)[C@H](CCO)N(S(=O)C(C)(C)C)C2 (stereo partly specified)	.	.	10.1*	.	.
COc1ccc(OC)c(-c2cc(-c3cccnc3)nc(N)c2C#N)c1	-3.3	28.3	-1.2	0.0	7.7
Cc1ccc(S(=O)(=O)Nc2ccc3c(c2)C(=O)N([C@@H](C)CO)C[C@H](C)[C@@H](CN(C)C(=O)Nc2ccccc2)OCCCC[C@@H](C)O3)cc1	.	.	1.2	.	.
C(/C=C/c1ccco1)=N/N1CCN(c2ccccc2)CC1	-1.9	46.6*	.	-2.9	0.5
C[C@@H]1CN([C@H](C)CO)C(=O)c2cccc(NC(=O)Nc3ccc4c(c3)OCO4)c2O[C@H]1CN(C)Cc1ccc(-c2ccccc2)cc1	.	.	0.7	.	.
Cc1cc(=O)oc2cc3c(cc12)OCO3	-6.4	20.0	1.2	+	-7.5
COC(=O)C[C@H]1CC[C@H]2[C@@H](COC[C@@H](O)CN2CCC(F)(F)F)O1	.	.	-0.9	.	.
COc1ccc(S(=O)(=O)N[C@H]2CC[C@H](CCNC(=O)Cc3ccccn3)O[C@@H]2CO)cc1	.	.	0.4	.	.
Cc1nn(Cc2ccccc2Cl)c(C)c1NC(=O)c1nc2ncccn2n1	10.1	37.0*	0.7	0.0	1.1
NCC[C@@H]1CC[C@@H](NC(=O)Nc2ccc(F)cc2)[C@H](CO)O1	.	.	-1.2	.	.
